Measurements as given in PubChem BioAssay.

Assay: reducers of endogenous Her2 protein level, primary screen, SKBR3 breast tumor cells, AlphaScreen, ATP viability (AID 461);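 further: percent of carrier control wells set as 100% viability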
Conditions: 18-24 h, measured here: SKBR3 viability, ATP luminescence, at 10 µM

SMILES | viability
CCCCN=CC1=C(O)C(C(=O)OC)C(C)(C)CC1=O (stereo not given) | 79%
Cc1ccc(C)c(C(=O)CC2(O)C(=O)N(C)c3ccccc32)c1 (stereo not given) | 112%
CC(=O)C1=C(C)Nc2ncnn2C1c1cccc(OCc2ccccc2)c1 (stereo not given) | 102%
Cc1ccc(C(=O)CC2(O)C(=O)N(C)c3ccc(Br)cc32)c(C)c1 (stereo not given) | 85%
Fc1cccc(Nc2ncnc3c2cnn3-c2ccccc2)c1 | 83.5%
COc1ccc(NC(=O)NCCN2C(=O)C3C4C=CC(C4)C3C2=O)cc1 (stereo not given) | 96%
Cc1ccc(C)c(NC(=O)CSc2nnc(-c3ccccc3)o2)c1 | 89.5%
O=C(NCCCN1CCOCC1)c1cc(-c2ccc(O)cc2)on1 | 100%
CCOC(=O)c1ccc(NC(=O)Cn2cc3c(n2)CCC(C)C3)cc1 (stereo not given) | 91.5%
N#C/C(C(=O)N1CCOCC1)=C1/SC=C(c2ccccc2)N1c1ccccc1 | 102%
COc1ccc(C(=O)c2coc3ccc(O)c(CN4CCCCC4)c23)cc1 | 79.5%
CCn1c(C(=O)N2CCC(C(=O)N3CCN(c4ccccn4)CC3)CC2)cc2sccc21 | 95%
CCOC(=O)N1CCN(Cc2nc3c(c(=O)n(C)c(=O)n3C)n2Cc2ccccc2)CC1 | 104%
CN1CCN(C(=O)c2ccc(CS(=O)(=O)c3c(Cl)cccc3Cl)o2)CC1 | 98.5%
CN(C)CCCN1C(=O)c2oc3ccc(Cl)cc3c(=O)c2C1c1cccnc1 (stereo not given) | 100%
O=C(CSc1nnc2ccccn12)c1ccccc1 | 99%
Cc1ccccc1Cn1ccc(NC(=O)c2onc(C)c2Cl)n1 | 107%
CN(CCCNC(=O)c1cn(C)c2ccc(S(=O)(=O)N(C)C)cc2c1=O)c1ccccc1 | 85.5%
NC(=O)CN1C(=O)C(O)(CC(=O)c2ccccc2O)c2ccccc21 (stereo not given) | 92.5%
CC(C)CCN(C)C1CCN(S(=O)(=O)c2ccc(F)cc2)CC1 | 87%

SMILES | viability
COc1ccc(C(C)N2CC34C=CC(O3)C(C(=O)OCC(C)C)C4C2=O)cc1 (stereo not given) | 103%
COc1ccc(Cl)cc1S(=O)(=O)N1CCN(c2ccc(F)cc2)CC1 | 80%
Cc1sc2nc(SCC(=O)NCCO)n(C)c(=O)c2c1C | 91%
CC(=O)NCCc1nc2ccccc2[nH]1 | 94%
CCN1C(=O)c2cccc3c(NC(=O)c4ccc(S(=O)(=O)N(C)C)cc4)ccc1c23 | 86%
Cc1nc2ccccc2c2oc(C(=O)N3CCN(C(=O)c4ccco4)CC3)cc12 | 79%
c1ccc(Cn2nnc3c(N4CCCCCC4)ncnc32)cc1 | 94%
COC(=O)c1cn(C(=O)c2ccc(Br)o2)c2ccccc12 | 89%
CS(=O)(=O)Nc1ccccc1C(=O)O | 102%
Cn1cccc1Cc1nnc(SCC(=O)NCC2CCCO2)n1-c1ccc(F)cc1 (stereo not given) | 97.5%
Cc1ccc(Cn2c(=O)c3ccccc3n3c(CCC(=O)O)nnc23)cc1 | 107%
COc1ccc(OCCSc2nc3ccccc3n2CC(=O)O)cc1 | 92.5%
CCCCSc1nc2c(cnn2-c2ccc(F)cc2)c(=O)[nH]1 | 93.5%
CCOc1ccc(NC(=O)C(C)Sc2nnc(C)n2C)cc1 (stereo not given) | 92%
CCOc1ccc2[nH]c(C)cc(=O)c2c1 | 100%
Cc1nc2ccccc2c2oc(C(=O)N3CCC(N4CCCCC4)CC3)cc12 | 102%
O=C(O)c1ccc2c(c1)C(=O)N(c1ccc(Cl)cn1)C2=O | 98%
COc1cccc(-c2nc(CS(=O)(=O)CC(=O)NCc3ccc(Cl)cc3)c(C)o2)c1 | 72.5%
COc1ccc(C(NC(=O)c2ccco2)c2ccc(OC)c(OC)c2)cc1 (stereo not given) | 93%
CCOC(=O)N1CCC(NC(=O)CN2C(=O)CCSc3ccccc32)CC1 | 96.5%
